Our source for the growth values is PubChem BioAssay (NCI).

Compounds without any hit were thinned out: in the full panel of roughly 83,000, 20% have a hit.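 Compound tested at a single concentration for 48 hours in 96-well plates; a percent growth value below 10 was scored as active.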 Calls of active or inactive are those of the source.

The subject of this assay is CCRF-CEM leukemia. Kind of assay: NCI-60 one-dose screen, 48 h (100 = growth as untreated, 0 = no growth, -100 = all killed). The following applies: 10 µM unless noted.
Consider `Cn1cc(-c2csc(-c3ccc(Cl)cc3)n2)c2cccnc21`, for which the growth was -18.8% [100 µM] (active).

For the molecule `COc1cc(-c2nc(SCCC(C)C)nc(Nc3ccccc3Cl)c2C#N)cc(OC)c1OC`, the growth is 92.1% (inactive).

For `CCn1c(=S)[nH]c2c(=O)n(C)c(=O)n(C)c21`, the growth is 102% (inactive).

Consider `c1ccc(CNc2c3ccccc3nc3ccccc23)cc1`, for which the growth was 39% (inactive).

On to `COCCn1c(-c2csc(-c3cn(C)c4ccc(OC)cc34)n2)cc2cccnc21`, for which the growth is 41.3% (inactive).

As to `CCOC(=O)CSc1ncnc2c1c(-c1ccccc1)c(-c1ccccc1)n2-c1ccc(C)cc1`, the growth was 67% (inactive).

On to `COc1cc2oc(-c3cccc(NC(=O)c4cccc(Br)c4)c3)cc(=O)c2c(OC)c1OC`, for which the growth was 30.3% (inactive).

In the case of `Cc1ccc(Cl)cc1Nc1nc(C(F)(F)F)ccc1C(=O)N/N=C/c1cccnc1`, the growth is 10.6% (inactive).

Regarding `Cn1c(=O)c2c(nc(NC3=NS(=O)(=O)c4ccccc43)n2CC(=O)N2CCc3ccccc32)n(C)c1=O`, the growth was 101% (inactive).

On to `Cc1cccc(Cl)c1NC(=O)c1ccc2nc(NC(=O)NCCN(C)C)sc2c1`, for which the growth is 79.4% (inactive).

Consider `CCOC(=O)c1c(C)nc2c(c1N)CC(=O)N2Cc1cc(F)cc(Cl)c1`, for which the growth is 95.2% (inactive).

In the case of `COC(C(=O)[C@@H](O)[C@@H](C)O)[C@@H]1Cc2cc3cc(O[C@H]4C[C@@H](O[C@H]5C[C@@H](O)[C@H](O)C(C)O5)[C@H](O)C(C)O4)cc(O)c3c(O)c2C(=O)[C@H]1O[C@H]1C[C@@H](O[C@H]2C[C@@H](O[C@H]3C[C@@H](OC)[C@H](O)C(C)O3)[C@@H](O)C(C)O2)[C@H](O)C(C)O1` (stereo not given in full), the growth was 68.9% (inactive).

For the molecule `CN([O-])c1nc(N(C)[O-])nc(N2CCOCC2)n1.CN([O-])c1nc(N(C)[OH2+])nc(N2CCOCC2)n1.[Fe+3]`, the growth was 11.7% [100 µM] (inactive).

In the case of `CCOP(=O)(OCC)c1nc(-c2ccccc2)oc1NCc1cccnc1`, the growth was 108% (inactive).

Regarding `CCn1c(SCC(=O)c2ccc(Br)cc2)nnc1-c1ccncc1`, the growth was 108% (inactive).

For `CCCCNc1ccc(C#N)c(OCCN(CC)CC)c1`, the growth is 94.8% (inactive).

Turning to `N#Cc1c(-c2ccc(Cl)cc2)nc(NN=Cc2cccc(O)c2)nc1N1CCOCC1`, the growth was 36.2% (inactive).

`CS(=O)(=O)Nc1cc(-c2ccc3ncnc(Nc4c(Cl)ccc5c4OCO5)c3c2)cnc1Cl`: the growth was 11.9% (inactive).

Consider `Fc1cccc(CNc2c3ccccc3nc3ccccc23)c1F`, for which the growth was 62.4% (inactive).

On to `COC(=O)CNC(=O)[C@H](Cc1ccccc1)NCc1ccncc1`, for which the growth was 86% (inactive).

For `O=C(NCCCN1CCOCC1)c1cccc(N2C(=O)/C(=C/c3ccc(F)cc3)SC2=S)c1`, the growth is 108% (inactive).

For `O=[N+]([O-])/C(=C/C=C/c1ccccc1)c1ccccc1`, the growth was 36.5% (inactive).

For `Cn1cc(-c2csc(-c3c[nH]c4ccc(Br)cc34)n2)c2cnccc21`, the growth is -39% (active).

In the case of `C=C(C)[C@@H]1CC[C@]2(C(=O)N3CCN(C)CC3)CC[C@]3(C)[C@H](CC[C@@H]4[C@@]5(C)CC(=C/c6ccncc6)/C(=N/O)C(C)(C)[C@@H]5CC[C@]43C)[C@@H]12`, the growth is 57.9% (inactive).

Regarding `COc1cc(N2C(=O)[C@H](O)C2c2ccc(SC)cc2)cc(OC)c1OC` (stereo not given in full), the growth was 3.99% (active).

Take `CCCCC(=O)c1ccco1`: the growth was 92.3% (inactive).

For `C=C(C)[C@@H]1CC[C@]2(C)[C@H](CC=C3[C@@H]4[C@H](C)[C@@H](C)CC[C@]4(CO)CC[C@]32C)[C@@]1(C)CCCN`, the growth was 0.722% (active).

With `COc1ccc2[nH]cc(-c3nc(-c4c[nH]c5ccncc45)cs3)c2c1`, the growth is -7.05% (active).

Turning to `Oc1ccc(CN2CCC(N3CCCCC3)CC2)c2cccnc12`, the growth is 35.8% (inactive).

For the molecule `CC(C)(C)c1cc(-c2nc3ccc(N4CCN(S(C)(=O)=O)CC4)cc3[nH]2)cc(C(C)(C)C)c1O`, the growth is 84.5% (inactive).

For the molecule `COc1ccc2c(c1)c(-c1noc(C(=O)c3cn(C)c4ccc(Br)cc34)n1)cn2C`, the growth was 99.8% (inactive).

Consider `C[C@H](NC(=O)[C@@H](C)N)[C@H](Oc1ccc2c(cnn2-c2ccc(F)cc2)c1)c1ccc2c(c1)OCCO2`, for which the growth was 15.5% (inactive).

Turning to `C=C(C)[C@@H]1CC[C@]2(C(=O)O)CC[C@]3(C)[C@H](CC[C@@H]4[C@@]5(C)C[C@@H](Cc6cn(CCO[C@@H]7O[C@H](COC(C)=O)[C@H](OC(C)=O)[C@H](OC(C)=O)[C@H]7OC(C)=O)nn6)[C@H](O)C(C)(C)[C@@H]5CC[C@]43C)[C@@H]12`, the growth was 69.2% (inactive).

For `CCN(CC)CCOc1ccc(-c2c(-c3ccccc3)c(=O)oc3ccccc23)cc1`, the growth is 95.7% (inactive).

For the molecule `COc1ccc2c(O)c(/C=C3\N=Nc4ccccc43)oc2c1C[C@@H]1CCNC[C@H]1F`, the growth is -16.3% (active).

Take `COc1cc(OC)cc(C2=C3CC[C@@H]4[C@H](CC[C@]5(C)C(=O)CC[C@@H]45)C3=CC3C(O)c4cccnc4N4C(=O)COC234)c1` (stereo not given in full): the growth was 104% (inactive).

Turning to `CC(=O)N1N=C(c2ccc(Nc3nc(Nc4ccc(Cl)cc4)nc(Nc4ccc(Cl)cc4)n3)cc2)CC1c1ccco1` (stereo not given), the growth was 92.4% (inactive).

In the case of `CCS/C(Nc1ccccc1)=C(\C#N)C(=O)N/N=C/c1ccc(Cl)cc1Cl`, the growth was 9.86% (active).

As for `CCOC(=O)C(=Cc1cccc(Cl)c1)C(=O)OCC`, the growth is -1.23% (active).

Take `CN[C@]12CC3(C=CC(=O)C=C3)O[C@@]1(Cc1ccc(OC)cc1)N(C)C(=O)N2`: the growth was 6.3% (active).
